# Abeta yeast res: qHTS for compounds that reverse cellular toxicity of Amyloid beta (A-beta) peptide in yeast: Primary Screen. yeast expressing A-beta42, growth rescue, OD600, 48 h; response scale: 0% DMSO, 100% iron-clioquinol control. Potency, µM (doses to about 46.1 µM), hits mostly activators. 410,000 tested, 0.063% active. AID 1347071, 2019; further: nearly all actives have a fitted effect of over 55% in size
#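 Yeast growth medium received pinned compounds, then yeast cells expressing toxic A-beta were added; plates incubated at 30 C for 48 hr. Growth read as absorbance at 600 nm, normalized to DMSO and equimolar FeCl3 plus clioquinol controls.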
# TDP-43 yeast inh: qHTS of TDP-43 Inhibitors. 410,000 tested, 1.8% active. Potency, µM (titrated, usually from 46.1 µM), actives largely listed as activators. TDP-43 expressing yeast growth rescue, BacTiter-Glo, 24 h. AID 652104, 2013; further: nearly all actives have a fitted effect of over 50% in size
#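 Galactose-induced TDP-43 yeast, OD600=0.02, compound pinned; 24 hr, 30 deg C; BacTiter-Glo luminescence for growth. Inhibitors of TDP-43 toxicity read as activators.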
# LDHA block: qHTS assay for inhibitors of human lactate dehydrogenase | L-lactate dehydrogenase A chain (Homo sapiens), P00338 | 480,000 tested, 0.15% active | purified LDHA, NADH/diaphorase-resazurin fluorescence; active compounds read low | activity change, % (values are at about 110 or 230 µM); in the data active means activity change below about -30%; inconclusive means mostly about -25% to -30%
#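 LDH5 2 nM; NADH 0.06 mM, pyruvate 0.2 mM; 200 mM Tris pH 7.4, EDTA, Tween-20; 5 min RT. Detection: diaphorase 0.133 mg/mL + resazurin 37 µM, fluorescence ex540/em590 at 0 and 20 min; normalized to enzyme-free and DMSO wells.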
# aSyn yeast inh: qHTS of alpha-syn Inhibitors; Yeast expressing alpha-synuclein, growth rescue, BacTiter-Glo, 24 h; Potency, µM (series often up to 46.1 µM), actives largely listed as activators; 370,000 tested, 0.14% active; AID 652106, 2013; further: nearly all actives have a fitted effect of over 65% in size
#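 Galactose-induced alpha-syn yeast (OD600=0.02, raffinose-pregrown) + pinned cpd, 24 hr, 30 deg C; growth by BacTiter-Glo luminescence. Growth restoration scores as activation.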
# FUS yeast rescue: qHTS for Suppressors of FUS Proteinopathy: Primary screen using FUS-linked yeast assay | S. cerevisiae FUS-expressing, growth rescue, OD600, 24 h | Potency, µM (doses to about 76.6 µM), usual class: activators | 390,000 tested, 0.24% active; further: nearly all actives have a fitted effect of over 55% in size
#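 Compound concentration series was pinned onto galactose-induced FUS-expressing yeast seeded at OD 0.005. Plates sat 24hr at 30C; absorbance at 600 nm gave growth. DMSO served as background control.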
# IDH1 R132H inh: qHTS for Inhibitors of mutant isocitrate dehydrogenase 1 (IDH1): qHTS; AID 602179, 2012; IDH1-R132H enzyme, NADPH consumption, diaphorase/resazurin fluorescence; 390,000 tested, 0.093% active; Potency, µM (highest dose often 76.6 µM), actives largely listed as inhibitors; Isocitrate dehydrogenase [NADP] cytoplasmic (Homo sapiens), O75874; further: nearly all actives have a fitted effect of over 65% in size
# Target sequence (O75874 whole entry R132H, stated change not applied): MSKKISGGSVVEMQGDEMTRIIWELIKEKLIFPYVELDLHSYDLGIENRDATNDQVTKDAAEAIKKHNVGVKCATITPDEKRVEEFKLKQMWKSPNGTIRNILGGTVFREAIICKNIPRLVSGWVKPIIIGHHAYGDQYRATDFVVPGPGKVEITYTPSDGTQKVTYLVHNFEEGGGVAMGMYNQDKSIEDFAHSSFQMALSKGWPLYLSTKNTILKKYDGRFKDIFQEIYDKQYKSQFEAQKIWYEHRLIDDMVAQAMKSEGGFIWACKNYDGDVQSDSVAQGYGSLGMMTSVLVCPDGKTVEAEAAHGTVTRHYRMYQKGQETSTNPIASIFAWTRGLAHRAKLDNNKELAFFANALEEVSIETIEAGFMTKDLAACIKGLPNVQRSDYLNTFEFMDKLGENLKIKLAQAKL
#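 IDH1-R132H (0.5 ug/mL) preincubated 30 min with compound, then NADPH (0.016 mM) and alpha-KG (2 mM) added; 80 min at RT, pH 7.5. Remaining NADPH coupled via diaphorase/resazurin to fluorescence (540/590 nm); concentration-response curves normalized to no-enzyme control.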
# Numbers stand for hits; i = inactive; ? = inconclusive; nt = no result given; [ ] = dose if it differs, or a comment. Hits are enriched below; roughly 2% of the tested compounds scored in any of these assays. Unless noted, the call rests on the fitted dose curve; in most records, active means well fitted curve in the direction sought with a large enough effect; inconclusive means small, poorly fitted or top-dose-only effect, or another doubt; inactive means no such curve, though single readings can be large; an effect the other way counts as inactive or inconclusive.
SMILES,Abeta yeast res,TDP-43 yeast inh,LDHA block,aSyn yeast inh,FUS yeast rescue,IDH1 R132H inh
COc1ccccc1SC(C)C(=O)NC(C)(C)C (configuration not stated),nt,nt,i,nt,nt,nt
O=C(OC1CCCCC1=O)c1cccc(Br)c1 (configuration not stated),nt,nt,i,nt,nt,nt
COc1cc(OC)c2c(=O)cc(-c3ccccc3)oc2c1,i,35µM,i,i,i,i
CCOC(=O)c1c(NC(=S)Nc2ccc(Cl)cc2)sc(C)c1C,i,i,i,i,nt,i
CC(C)c1ccc(O)c(C(=O)c2cnn(-c3ccccc3)c2)c1,i,20µM,i,i,i,i
O=C(Oc1c(Cl)cc(Cl)c2cccnc12)c1cccc([N+](=O)[O-])c1,i,2µM,i,?,i,i
O=C(Nc1cccc(-c2csc(Nc3cccc(C(F)(F)F)c3)n2)c1)c1ccccc1,i,18µM,i,i,i,i
CN1C(=CC=C2C=C(I)C(=O)C(I)=C2)C(C)(C)c2ccccc21,i,i,i,i,i,46.5µM
COC(=O)C1=C(C(=O)OC)SC(=C2C(=S)C(C)(C)N(C(=O)C(C)C)c3ccccc32)S1,i,3.2µM,i,?,i,i
Cc1ccc(C)c(N2CCN(C(=O)c3cc4sccc4n3C)CC2)c1,i,i,i,i,?,i
C=CCC[C@H](Cc1ccc(F)cc1)C(=O)OC[C@@H](Cc1c[nH]c2ccccc12)NC(=O)[C@@H](CC=C)CC(=O)N[C@@H](CO)Cc1ccccc1,i,i,i,i,i,i
Cc1cc(C(=O)CN2CCN(Cc3ccc4c(c3)CCO4)CC2)c(C)n1C1CCS(=O)(=O)C1 (configuration not stated),nt,nt,i,nt,nt,nt
N#Cc1ccc(/C=N/Nc2cccc(Cl)c2)cc1,nt,nt,i,nt,nt,nt
O=C(COc1ccccc1)Nc1cccc(S(=O)(=O)N2CCCC2)c1,i,i,i,i,i,i
Nc1nnc(CC(=O)N/N=C/c2cc([N+](=O)[O-])cc(Br)c2O)s1,i,i,-85.6,i,nt,i
N#CNC(=O)c1ccc(-n2cccc2/C=C2\NC(=O)N(CC(=O)Nc3ccccc3F)C2=O)cc1,nt,nt,i,nt,nt,nt
Cc1ccccc1Nc1nc(N)nc(CSc2ccc(F)cc2)n1,i,25.1µM,i,i,i,i
CC[C@@H]1C(c2ccc(F)cc2)=NN(c2ccc(Br)cc2)[C@H]1C(=O)N1CCOC1=O,i,14µM,i,i,i,i
O=C(/C=C/c1ccc(-c2ccc(F)cc2)o1)N(C1CCCCC1)C1CCCCC1,nt,nt,i,nt,nt,nt
O=S(=O)(Nc1cccc(C(F)(F)F)c1)c1ccc(-c2cnc(C3CC3)o2)cc1,i,25µM,i,nt,i,?
CCN1CCN(Cc2ccc(NC(=O)c3cc(NC(=O)c4cc(-c5ccc(OC)cc5)n[nH]4)cc(OC)c3)cc2C(F)(F)F)CC1,i,i,i,i,28.2µM,i
CCc1ccc([C@H]2C(C(=O)O)=C[C@@H](C(C)(C)C)N2S(=O)(=O)c2ccc(C)cc2)cc1,i,14µM,i,i,i,i
O=S(=O)(Nc1ccc2c(c1)OCCO2)c1ccc(F)c(F)c1,i,?,i,i,i,i
C(=C\c1nc(-c2ccncc2)no1)/c1ccccc1,i,11µM,i,i,i,i
Cc1ccc(Nc2nc(N)nc(CSc3nc4ccccc4s3)n2)cc1,i,?,i,i,i,i
SMILES,Abeta yeast res,TDP-43 yeast inh,LDHA block,aSyn yeast inh,FUS yeast rescue,IDH1 R132H inh
O=C(/C=C/c1ccccc1)c1ccc(-n2cc(-c3ccccc3)cc2-c2ccccc2)cc1,nt,nt,i,nt,nt,nt
O=C(c1ccoc1)N1CCN(c2cc(-c3ccco3)nc3cc(-c4ccccc4)nn23)CC1,i,20µM,i,i,?,i
Cc1cccc(C2NC(=O)c3ccccc3O2)c1 (configuration not stated),i,14.1µM,i,i,i,i
O=C(Nc1ccc(Nc2ccccc2)cc1)c1ccc(Cl)cc1,i,i,i,i,i,i
CC(Cc1cccs1)NC(=S)Nc1ccc(Cl)c(Cl)c1 (configuration not stated),11µM,i[0.397 µM],i,i,i,i
Nc1ccc2c(c1)-c1ccccc1S(=O)(=O)N2,i,i,i,i,28µM,i
